# Several values for one entry are separate records, joined by “and”; a condition that tells them apart may be missing. Equal values may be shown once. The panel holds about 79,000 compounds, 15% with a hit somewhere; the sample as a whole holds those more often. A number with no mark means an inactive call. No stated cut-off is given here; in the data, active means growth inhibition above about 70%; inactive means the rest.
# Test: NCI Yeast Anticancer Drug Screen. Data for the mec2-1 strain (AID 157)
# Conditions: S. cerevisiae mec2-1 strain, at 50.0 µM, hits give high values
# Procedure, shortened: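 Vehicle-treated cultures served as reference for growth inhibition of compound-exposed mec2-1 yeast.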
row,Compound,growth inhibition
1,CNC(=O)Oc1cc(OC)ccc1C(=O)c1ccccc1,6.85%
2,O=P(Oc1ccccc1)(Oc1ccccc1)C(O)C(Cl)(Cl)Cl (stereo not given),-2.55%
3,Cc1cc(N(CCCl)CCCl)ccc1C=Nc1ccc(F)cc1[N+](=O)[O-],3.1%
4,CSP(=S)(SC)SC,-5.7%
5,O=C(Nc1ccccc1Cl)OCC(Cl)(Cl)Cl,2%
6,O=C(Cc1ccccc1)Oc1ccc2c(-c3ccccc3)c(C(=O)Nc3ccc(Cl)cc3)c(=O)oc2c1,5.2%
7,Cc1cccc(OCC2=NCCN2)c1C,-4.4%
8,COCC1OC(OC2C3=C(C(C)C)CCC3(C)/C=C3\C(CCC3(O)COC)C(C)C2O)C(O)C2OC3OC12OC3(C)C1CO1 (stereo not given),7.75%
9,COc1ccc2c(c1OC)CC(N)C2O (stereo not given),3.55%
10,O=C(Cl)C1CCC1,-5.35%
11,Cc1cc(C)cc(C(O)(C(=O)O)c2ccccc2)c1 (stereo not given),-5.35%
12,COC1=CC(=Nc2ccc(N(CCCl)CCCl)cc2)C=CC1=O,26.8%
13,O=c1[nH]c(=S)[nH]c(O)c1/C=C1\C=CC=N1,-3.95%
14,CCCNC(Cc1ccccc1)c1ccccc1 (stereo not given),-9.25%
15,O=C([O-])CN(CCN(CC(=O)[O-])CC(=O)O)CC(=O)O.[Fe+5].[Na+],-13.3%
16,CC1COC(Nc2cccc3c2CCCC3)=N1 (stereo not given),-13.7%
17,CCCCC[N+]1=Cc2cc(O)c(O)cc2CC1,-5.7%
18,Cc1cccc2c(=O)c([Se]c3coc4c(C)cccc4c3=O)coc12,-15.2%
19,CCC(C)C(CC)C(=O)NC(N)=O (stereo not given),4.55%
20,C[N+](C)(C)Cc1ccc2ccccc2c1Br,7.05%

row,Compound,growth inhibition
1,CCCCCCC(=O)O[C@H]1CC[C@H]2[C@@H]3CCC4C/C(=N/NC(=O)c5cccc6c(=O)c7ccccc7[nH]c56)C=C(C)[C@]4(C)[C@H]3CC[C@]12C (stereo not given in full),-0.85%
2,CCC1(CC)COP(=S)(S)OC1,-17.8%
3,CCOP(O)(=S)OCC,23.4% and 10.2% and 2.35%
4,CC(N)C(O)c1ccc(O)cc1 (stereo not given),-12%
5,CC(=O)N1CCCN(C)/C1=N/[N+](=O)[O-],-14.8%
6,CC(C)(NC1=NCCO1)c1ccccc1,-16.9%
7,ClCc1cccc2ccccc12,-4.7%
8,Cc1cccc(C)c1N,2.4%
9,CCNC(=O)C(C)Br (stereo not given),13.1%
10,COC1OC2COC(c3ccccc3)OC2C2N=C(N)N([N+](=O)[O-])C12OS(C)(=O)=O (stereo not given),-5.4%
11,Oc1c(Cl)cc(Cl)cc1C1N(Cc2ccc(N(CCCl)CCCl)cc2)CCCN1Cc1ccc(N(CCCl)CCCl)cc1,17.2%
12,CN(CCOC(=O)c1ccc(Br)cc1)[N+](=O)[O-],3.2%
13,O=[Te]=O,-8.15%
14,CC(C)CC1N=C(NN=C2CCCCC2)SP1(=O)NNc1ncccn1 (stereo not given),7.15%
15,Cc1[nH]c2cc([N+](=O)[O-])ccc2c1[N+](=O)[O-],32.2% and 25.4%
16,CCCCNCCc1cccnc1,13.8%
17,C/C=C(\CC)C1(CCC)C(=O)NC(=O)NC1=O,13.1% and 3%
18,CN1CCC2=C(c3ccccc3)c3ccccc3C2C1 (stereo not given),-0.55%
19,O=c1oc2cc(O)ccc2c(O)c1C(c1ccccn1)c1c(O)c2ccc(O)cc2oc1=O,9.15%
20,NC(CCl)=NC1CN2CCC1CC2 (stereo not given),-20.4%

# Reference: PubChem BioAssay (NCI)
